JMJD2A Tudor: inhibitors of human JMJD2A Tudor domain | O75164 | AlphaScreen JMJD2A-Tudor / H3K4me3 peptide binding | Potency, µM (series often up to 114 µM), for inactives: top-dose activity change, negative = inhibition, hits mostly inhibitors | 390,000 compounds, 4.4% hits | AID 504339; further: on the % scale 0 is the no-effect control and ±100 the full control effect; nearly all actives have a fitted effect of over 50% in size
BAZ2B inh: blocks human BAZ2B | Q9UIF8 | AlphaScreen BAZ2B-H3K14Ac peptide displacement | Potency, µM (highest dose often 114 µM), for the others: at the highest dose activity change, negative = inhibition, hits mostly inhibitors | 360,000 compounds, 4.4% hits; further: on the % scale 0 is the no-effect control and ±100 the full control effect; nearly all actives have a fitted effect of over 60% in size
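Inhibition is scored as reduced AlphaScreen emission. The BAZ2B/b-H3(5-23)K14Ac complex (50 nM each) in PBS pH 7.4, 0.01% Tween-20 meets compound (up to 110 uM) for 30 min at RT before bead addition.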
L3MBTL1 block: blocks human L3MBTL1; Potency, µM (highest dose often 57.1 µM), for the others: at the top dose activity, negative = inhibition, most hits filed as inhibitors; AID 485360; Q9Y468; 230,000 compounds, 0.66% hits; AlphaScreen L3MBTL1–H3K9me1 peptide binding; further: on the % scale 0 is the no-effect control and ±100 the full control effect; nearly all actives have a fitted effect of over 60% in size
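L3MBTL1 (50 nM) pre-complexed 30 min with biotinylated H3(1-15)K9me1 peptide (75 nM), then compounds added for 30 min at room temperature; AlphaScreen streptavidin donor/nickel chelate acceptor beads (10 ug/mL final) read after 30 min dark incubation.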
G9a block: inhibitors of human histone lysine methyltransferase G9a. Q96KQ7. G9a H3K9 monomethylation, AlphaScreen, 2 h. Potency, µM (titrated, usually from 102 µM), for inactives: at the highest dose activity, negative = inhibition, actives largely listed as inhibitors. 350,000 compounds, 8.8% hits; further: on the % scale 0 is the no-effect control and ±100 the full control effect; nearly all actives have a fitted effect of over 75% in size
Target sequence (Q96KQ7 913-1193 limits assumed): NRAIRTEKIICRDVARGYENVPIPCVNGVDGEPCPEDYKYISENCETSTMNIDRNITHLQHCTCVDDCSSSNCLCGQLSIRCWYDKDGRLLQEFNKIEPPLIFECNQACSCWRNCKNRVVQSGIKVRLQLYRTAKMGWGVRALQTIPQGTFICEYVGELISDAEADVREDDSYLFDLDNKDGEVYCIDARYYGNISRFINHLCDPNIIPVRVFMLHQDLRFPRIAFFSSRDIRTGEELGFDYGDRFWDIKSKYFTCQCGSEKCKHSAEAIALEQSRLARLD
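AlphaScreen detection with an anti-monomethyl H3K9 antibody quantified product after a 2 h room-temperature reaction containing 500 nM biotinylated H3K9 peptide, 20 µM SAM and 20 nM enzyme, which had been preincubated 15 min with compound.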
HP1b chromo inh: blocks HP1-beta chromodomain binding to methylated histone tails; P83916; Potency, µM (series often up to 114 µM), for the others: top-dose activity change, negative = inhibition, usual class: inhibitors; AID 540317; 390,000 compounds, 0.56% hits; AlphaScreen HP1-beta / biotin-H3K9me3 peptide binding; further: nearly all actives have a fitted effect of over 70% in size
Target sequence (P83916 whole entry, looked up): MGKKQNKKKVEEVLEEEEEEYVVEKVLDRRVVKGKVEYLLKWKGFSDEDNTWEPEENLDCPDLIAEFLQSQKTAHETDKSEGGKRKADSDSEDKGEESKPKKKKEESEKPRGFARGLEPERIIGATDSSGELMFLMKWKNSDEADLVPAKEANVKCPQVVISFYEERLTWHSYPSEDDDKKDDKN
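Compound inhibition of the preformed complex between 50 nM HP1-beta and 50 nM biotinylated H3K9me3 peptide was read by AlphaScreen. Buffer was PBS pH 7.4 with 0.01% Tween-20. Incubations ran 30 min at room temperature, with 10 ug/mL donor/acceptor beads.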
Active calls of the source: *; ? = inconclusive; · = no result given; [ ] = remark or other dose. The list is not random: actives were taken first. Their share in the collection is about 11%. The call rests on the fitted dose curve; in most records, active means well fitted inhibition curve with a large enough effect; inconclusive means small, poorly fitted or top-dose-only effect; inactive means no such curve, though single readings can be large or run the other way. Potency means the concentration at half of the fitted maximal effect.

SMILES | JMJD2A Tudor | BAZ2B inh | L3MBTL1 block | G9a block | HP1b chromo inh
O=C(Nc1cccc(NC(=O)c2cccc(F)c2)n1)c1cccc(F)c1 | 0% | -2% | · | ? | 20%
O=C1NC(c2ccccc2)C(C(=O)c2cccs2)=C1O (centres undefined) | 25µM* | -36% | · | ? | -1%
CCOC(=O)Cc1csc(-n2sc3ccccc3c2=O)n1 | 18µM* | 5µM* | · | 1.1µM* | ?
CCOc1cc(CN2CCc3c([nH]c4ccccc34)C2)ccc1OC | 3.2µM* | 50µM* | -12% | 11µM* | ?
COc1ccc(CCNCCC(=O)Nc2c(C)cc(C)cc2C)cc1OC | -21% | -6% | 6% | 5%[59 µM] | 17%
O=c1c2cn[nH]c2[nH]c(=S)n1-c1cccc2ccccc12 | -34% | -8% | -4% | 50µM* | 14%
CC(=O)Nc1ccc(N2CCN(C(=O)c3cccs3)CC2)cc1 | -7% | 9% | 4% | 8% | 26%
CN(C)S(=O)(=O)c1ccc(Cl)c(NC(=O)COC(=O)/C=C/c2ccco2)c1 | -20% | 56µM* | -20% | ? | 14%
COc1ccc(-c2ncc3ccccn23)cc1OC | 3.5µM* | 32µM* | 5% | 14µM* | ?
Cc1ccc(-c2nn[nH]n2)cc1Cl | -5% | 89µM* | 4% | 50µM* | 25%
O=[N+]([O-])c1cc(-n2cccc2)ccc1N1CCOCC1 | 50µM* | 35µM* | -24% | ? | 71µM*
O=C(c1ccc2nc(-c3ccco3)c(-c3ccco3)nc2c1)N1CCN(c2ncccn2)CC1 | 89µM* | ? | -19% | 35µM* | 7%
Cc1ccc(CNC(=O)C(=O)NCC(c2cccs2)S(=O)(=O)c2cccs2)cc1 (centres undefined) | -17% | -4% | · | 6%[59 µM] | 19%
COc1ccc(-c2csc(C)n2)cc1 | -6% | 4% | 4% | -16%[59 µM] | 56%
O=C(c1ccc2c(=O)n(Cc3ccc(Cl)cc3)c(=S)[nH]c2c1)N1CCCC1 | -8% | -16% | · | 31%[59 µM] | 35%
CCCn1c(SCC(=O)NC2CCCC2)nc2c1c(=O)n(C)c(=O)n2C | 0% | -10% | · | 6% | 20%
O=C1CCc2cc(S(=O)(=O)Nc3ccc(Cl)cc3)ccc2N1 | -1% | · | · | · | ·
C=CCn1c(SCC(=O)c2c(C)[nH]c3ccccc23)nnc1-c1ccncc1 | 2%[11.4 µM] | 3% | 9% | 50µM* | 25%
COC(=O)C1CCN(c2c([N+](=O)[O-])cc(C(F)(F)F)cc2[N+](=O)[O-])CC1 | -21%[11.4 µM] | 35µM* | -23% | ? | ?
C=CCN1C(=O)/C(=C2/Sc3ccccc3N2CC)SC1=S | -8% | 9% | 8% | 1% | 35%
Cc1cc(OCCn2cnc3ccccc3c2=O)cc(C(C)C)c1 | 79µM* | -6% | 11% | -2%[59 µM] | 14%
O=[N+]([O-])c1nn(-c2ccc3c(c2)OCCO3)n(O)c1=NC1CCCCCC1 | 22µM* | 14µM* | · | 13µM* | ?
CC(C)(C)Nc1scc(-c2ccccc2)[n+]1-c1ccccc1 | -33% | 50µM* | · | 45µM* | -16%
COc1ccccc1CNCCS(=O)(=O)NCc1ccccc1OC | -10% | · | · | · | 43%
Nc1nonc1-c1nc2ccccc2n1CC(=O)Nc1ccccc1C(=O)O | -6% | 6%[57.1 µM] | · | 37%[59 µM] | 27%
SMILES | JMJD2A Tudor | BAZ2B inh | L3MBTL1 block | G9a block | HP1b chromo inh
Cc1oc2c(C)c3oc(=O)c(CCC(=O)NCCN4CCOCC4)c(C)c3cc2c1C | -24% | 3% | 4% | 10% | 2%
O=[N+]([O-])c1cc2c(cc1/C=N/n1c(-c3ccccc3)n[nH]c1=S)OCO2 | 4µM* | ? | -26% | 1.4µM* | ?
COc1ccc(-n2c(-c3ccc(Cl)cc3)cc3c2CC(C)(C)CC3=O)c(OC)c1 | 14µM* | 11µM* | · | 13µM* | ?
CCC(=O)N1CCCc2cc(S(=O)(=O)N3CCC(C(=O)NC4CCC(C)CC4)CC3)ccc21 (centres undefined) | -20% | -10% | · | 14%[59 µM] | 2%[57 µM]
CCn1c(-c2ccc3ncccc3c2)n[nH]c1=S | 5µM* | 3% | 2% | 10µM* | 29%
CCN1CCN(C(=O)Nc2ccccc2OC)CC1 | 2.2µM* | 28µM* | 40µM* | 2.2µM* | ?
CCc1ccccc1N(CC(=O)NC(C)c1ccccc1)S(C)(=O)=O (centres undefined) | -7% | -6% | 3% | ? | 23%
CCOC(=S)N/C(=N\S(=O)(=O)c1ccc(C)cc1)c1ccccc1 | -28% | 7% | 1% | 7.9µM* | ?
Cc1nc(C(=O)O)nn1-c1cc(Cl)ccc1Cl | -11% | ? | 11% | 45µM* | 30%
O=C(Cn1c(=O)n(-c2ccc(Cl)cc2)c(=O)c2c3c(sc21)CCCCC3)Nc1cccc(Cl)c1 | 5% | -1% | · | 11%[59 µM] | 29%
Cc1c(CCNC(=O)C(C)(C)C)sc2nc(-c3ccc(F)cc3)nn12 | 0% | 4% | · | ? | 26%
CCCCC(CC)CNC(=O)c1ccc2c(=O)n(CCOC)c(=O)[nH]c2c1 (centres undefined) | -9% | 4% | · | 1%[59 µM] | 31%
Cc1ccc(SC(C)C(=O)Nc2ncn[nH]2)cc1 (centres undefined) | -22% | 56µM* | -19% | ? | 41%
Fc1cccc(Cl)c1/C=N/n1c(-c2cccnc2)n[nH]c1=S | 3.2µM* | ? | · | ? | 3%
CCOCCCNC(=O)C(NC(=O)c1ccccc1O)c1ccc(C)cc1 (centres undefined) | -1% | -3% | · | 5.6µM* | 41%
CCOC(=O)c1cc(-c2ccc(OC)cc2)n(CCC(=O)NCc2ccccc2OC)c1C | -31% | ? | · | ? | 10%
Cc1nn(C)c2ncc(C(=O)c3ccccc3O)cc12 | -12% | 2% | · | ? | -1%
CCc1ccc(C(=O)c2cn(CC(=O)NCc3ccc(C)cc3)c3nc(C)ccc3c2=O)cc1 | -19% | -2% | · | 3%[59 µM] | 45%
COc1ccc(-c2noc(-c3ccc(Br)o3)n2)cc1OC | -6% | -4% | 9%[11.4 µM] | 11%[12.7 µM] | 34%
CCC(C)(C)n1nnnc1C(c1ccccn1)N1CCOCC1 (centres undefined) | -9% | 9% | 5% | ? | 8%
Cc1nc2ccccc2n1-c1ccccc1 | 3% | 13% | 2% | -6% | 34%

High-throughput results from PubChem BioAssay.
